Assay results reported in PubChem BioAssay AID504773 (Broad Institute, 2011).
Potency and affinity values are given separately. Active and inactive are the calls of the source.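 The calls were made as follows: active = polarization signal falls with dose and the fitted half-maximal concentration is at or below ten times the sample's top valid dose; inconclusive = flat curve at 30 to 70% inhibition, or poor fit; inactive = signal rises, flat within 30%, or potency beyond limit.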

target: Golgi-associated PDZ and coiled-coil motif-containing protein (Homo sapiens) (UniProt Q9HD26); test: CAL PDZ peptide-binding inhibitors, dose response, biochemical, fluorescence polarization, Cerulean-tagged CAL PDZ, cherry-picks (AID 504773); details: 1 h; series mostly up to 50 µM

outcome, inactive:
COc1cccc(CN2CCN(C3CSCCSC3)CC2CCO)c1 (stereo unspecified)
O=C(O)c1ccc(Oc2cc(Oc3ccc(C(=O)O)cc3)cc([N+](=O)[O-])c2)cc1
CC1=C(C#N)C(=O)NC(=O)/C1=C\c1ccc(-c2cc(C)c(C)cc2[N+](=O)[O-])o1
O=C(c1ccc([N+](=O)[O-])cc1)N1CCC(Cc2ccccc2)CC1
CC1CCC(NC(=O)c2ccc3c(c2)S(=O)(=O)c2ccccc2C3=O)CC1 (stereo unspecified)
CN(C(=O)CC1C(=O)NCCN1CC(c1ccccc1)c1ccccc1)C(C1CC1)C1CC1 (stereo unspecified)
OCC1(CCOc2ccccc2)CCN(CCCn2cccn2)CC1
Cc1cccc(NS(=O)(=O)Cc2ccccc2)c1C
CC(C)(C)OC(=O)N[C@@H](Cc1c[nH]c2ccccc12)c1nnc(SCC(N)=O)o1
CCOC(=O)c1c(CN2CCOCC2)oc2ccc(OC(C)=O)cc12
C=CCNC(=S)Nc1ccc(C)c(S(=O)(=O)N2CCCCC2)c1
O=C(OCc1ccc(Br)cc1)c1cccnc1
O=C(NC12CC3CC(CC(C3)C1)C2)c1ccco1
CC(=O)N1N=C(c2ccccc2)CC1c1ccccc1 (stereo unspecified)
c1ccc(CNc2nc(NCc3ccccc3)c3ccccc3n2)cc1
CCN1CCN(S(=O)(=O)c2ccc(OC)c3ccccc23)CC1
CCCOc1ccc(S(=O)(=O)Nc2ccccn2)c2ccccc12
O=C(COC(=O)c1ccc(Cl)nc1)Nc1ccc(N2CCCCC2)cc1
COc1ccc(Nc2cccccc2=O)cc1
CCC(C)NC(=O)C1CCCN(C(=O)Nc2ccc(F)cc2)C1 (stereo unspecified)
Cc1ccc(CNC2CCCCC2)s1
C/C(=N\NC(=O)c1cc(-c2ccc(C)s2)nc2ccccc12)c1cccnc1
Cc1c(C)c2cc3c4c(oc3c(C)c2oc1=O)CCCC4
CCN(C(=O)CSc1ncccc1C(=O)O)C1CCCCC1
CC(C)OC(=O)C1CC(C)(O)C(=O)C(C(=O)OC(C)C)C1c1ccc([N+](=O)[O-])cc1 (stereo unspecified)
Cc1nn2c3ccccc3nc2c2ccccc12
CCOC(=O)Cn1ncn(-c2ccc(OC(F)(F)F)cc2)c1=O
C/C(CC(=O)Nc1ccc(C)c(Cl)c1)=N\NC(=O)Cc1cnc(N)s1
CC(=O)Nc1ccc(Nc2ccc3nonc3c2[N+](=O)[O-])cc1
O=C(Cc1ccccc1)NN=C1CCCC1
O=C(NCc1ccccn1)Nc1ccc(F)c(Cl)c1
O=C(COC(=O)c1ccccc1C(=O)N1CCN(c2ccccc2)CC1)NCc1ccccc1
O=C(NCc1ccccc1)C1CCCN(c2nc3ccsc3c(=O)s2)C1 (stereo unspecified)
CC(=O)N1CCN(c2ccc(NC(=O)c3cccc(Cl)c3Cl)cc2)CC1
O=C(O)c1cccc(Nc2ccc([N+](=O)[O-])cn2)c1
O=C(CCc1nc(-c2ccc(Cl)cc2)no1)NC1CCCCC1
